Experimental data as given in the antibiotic and cytotoxicity screens of Wong et al. (2023).
Among all 39,000 compounds or so, about 3,300 (8.5%) were called active. The sample as a whole holds a higher share of actives than the screen did.

test system: HepG2; test: cytotoxicity call (relative viability < 0.9); details: 10 µM

Structure (SMILES)	cytotoxicity call
COCC(=O)N1[C@H](C(=O)NCc2ccccc2)[C@@H](CO)[C@@H]2Cn3c(cccc3=O)[C@@H]21	inactive
O=C(/C=C/c1ccccc1)c1ccc(O[C@@H]2O[C@H](CO)[C@@H](O)[C@H](O)[C@H]2O)cc1O	inactive
C[C@@H]1CCCCO[C@H](CN(C)C(=O)NC2CCCCC2)[C@@H](C)CN([C@H](C)CO)C(=O)c2cc(NC(=O)Cc3ccccc3)ccc2O1	inactive
C[C@@H]1CCCCO[C@@H](CN(C)C(=O)Nc2ccc(C(F)(F)F)cc2)[C@@H](C)CN([C@H](C)CO)C(=O)c2cc(NS(=O)(=O)c3cccs3)ccc2O1	inactive
O=C(C[C@H]1C=C[C@@H](NC(=O)CN2CCOCC2)[C@@H](CO)O1)NCc1cccc(F)c1	inactive
Cn1cnc([N+](=O)[O-])c1Cl	inactive
C[C@H]1CN([C@@H](C)CO)C(=O)Cc2cc(NS(=O)(=O)c3ccc(Cl)cc3)ccc2O[C@H]1CN(C)Cc1ccc(-c2ccccc2)cc1	active
O=C(C[C@H]1CC[C@H]2[C@@H](COC[C@H](O)CN2C(=O)c2ccncc2)O1)NC1CCC1	inactive
COc1cccc(S(=O)(=O)N2C[C@H](O)COC[C@H]3O[C@@H](CC(=O)N4CCN(c5ccccc5)CC4)CC[C@@H]32)c1	inactive
C[C@@H]1CN([C@@H](C)CO)C(=O)Cc2cc(NS(=O)(=O)c3ccc(Cl)cc3)ccc2O[C@H]1CN(C)Cc1ccc(Cl)c(Cl)c1	inactive
O=C(N[C@H](c1ccc(F)cc1)c1ccc2ccccc2n1)C1CCN(Cc2ccc3ccccc3n2)CC1	inactive
Cc1noc(C)c1S(=O)(=O)N(C)C[C@H]1Oc2ccc(NC(=O)CCN3CCOCC3)cc2CC(=O)N([C@@H](C)CO)C[C@H]1C	inactive
CC(C)(C)[S@](=O)N1Cc2cc(C(=O)NCc3ccc4c(c3)OCO4)nc(-c3cccc(-c4ccncc4)c3)c2[C@@H]1CCO	inactive
O=C(OCC1OC(OC(=O)c2cc(O)c(O)c(OC(=O)c3cc(O)c(O)c(O)c3)c2)C(OC(=O)c2cc(O)c(O)c(OC(=O)c3cc(O)c(O)c(O)c3)c2)C(OC(=O)c2cc(O)c(O)c(OC(=O)c3cc(O)c(O)c(O)c3)c2)C1OC(=O)c1cc(O)c(O)c(OC(=O)c2cc(O)c(O)c(O)c2)c1)c1cc(O)c(O)c(OC(=O)c2cc(O)c(O)c(O)c2)c1 (stereo unspecified)	active
CC1(C)S[C@H]2[C@@H](NC(=O)[C@@H](N)c3ccccc3)C(=O)N2[C@@H]1C(=O)O	active
COc1ccc(S(=O)(=O)Nc2ccc3c(c2)C(=O)N([C@@H](C)CO)C[C@@H](C)[C@H](CN(C)CC2CCCCC2)OCCCC[C@H](C)O3)cc1	inactive
C[C@@H]1CN([C@H](C)CO)S(=O)(=O)c2ccc(C#Cc3ccccc3)cc2O[C@H]1CN(C)C(=O)CN(C)C	active
C[C@H](CO)N1C[C@H](C)[C@@H](CN(C)C(=O)Nc2ccc3c(c2)OCO3)Oc2ccc(NC(=O)CCN3CCOCC3)cc2CC1=O	inactive
C[C@@H]1CCCCO[C@@H](CN(C)S(=O)(=O)c2ccc(Cl)cc2)[C@@H](C)CN([C@@H](C)CO)C(=O)c2cc(NC(=O)c3ccncc3)ccc2O1	inactive

Structure (SMILES)	cytotoxicity call
C[C@H](CO)N1C[C@H](C)[C@@H](CN(C)C(=O)NC2CCCCC2)Oc2ccc(NC(=O)Nc3cccc4ccccc34)cc2C1=O	inactive
Cc1ccc(S(=O)(=O)n2cc([C@H]3CC(=O)N(C(=O)OCc4ccccc4)[C@H]3C(=O)Nc3cccc4cccnc34)c3ccccc32)cc1	inactive
C[C@H]1CN([C@@H](C)CO)C(=O)Cc2cc(NC(=O)Nc3cccc4ccccc34)ccc2O[C@H]1CN(C)Cc1ccccc1	inactive
C[C@@H]1CN([C@H](C)CO)C(=O)c2cc(C#Cc3cccc(F)c3)cnc2O[C@@H]1CN(C)C(=O)C1CCOCC1	inactive
COc1ccc(NC(=O)Nc2ccc3c(c2)C(=O)N([C@@H](C)CO)C[C@@H](C)[C@H](CN(C)C(=O)NC(C)C)OCCCC[C@@H](C)O3)cc1	inactive
C[C@H](CO)N1C[C@H](C)[C@@H](CN(C)C(=O)Nc2ccc(C(F)(F)F)cc2)OCCCC[C@H](C)Oc2ccc(NC(=O)Nc3ccccc3)cc2C1=O	inactive
COc1ccc(NC(=O)N(C)C[C@@H]2Oc3ccc(NS(=O)(=O)c4cn(C)cn4)cc3CC(=O)N([C@H](C)CO)C[C@H]2C)cc1	inactive
C[C@@H]1CCCCO[C@H](CN(C)S(=O)(=O)c2cccs2)[C@@H](C)CN([C@@H](C)CO)C(=O)c2cc(NC(=O)c3ccccc3)ccc2O1	inactive
CCS(=O)(=O)NCC[C@H]1CC[C@H](NC(=O)C2CCOCC2)[C@@H](CO)O1	inactive
COc1ccc2c(c1)OCC(Cc1ccc(OC)c(O)c1)C2=O (stereo unspecified)	active
C[C@H](CO)N1C[C@H](C)[C@@H](CN(C)C(=O)NC2CCCCC2)OCCCC[C@H](C)Oc2ccc(NS(=O)(=O)c3cccs3)cc2C1=O	inactive
COc1ccc(NC(=O)N(C)C[C@H]2Oc3c(NC(=O)CCCCCC(=O)Nc4ccccc4N)cccc3C(=O)N([C@@H](C)CO)C[C@H]2C)cc1	inactive
C[C@@H]1CN([C@@H](C)CO)S(=O)(=O)c2ccc(-c3ccncc3)cc2O[C@@H]1CN(C)S(=O)(=O)c1ccccc1F	inactive
Cc1noc(C)c1S(=O)(=O)N(C)C[C@H]1OCCCC[C@H](C)Oc2ccc(NS(C)(=O)=O)cc2C(=O)N([C@@H](C)CO)C[C@@H]1C	inactive
Cc1noc(C)c1S(=O)(=O)Nc1ccc2c(c1)C(=O)N([C@H](C)CO)C[C@@H](C)[C@@H](CN(C)S(=O)(=O)c1ccc(Cl)cc1)O2	inactive
C[C@H]1CCCCO[C@H](CN(C)CC2CCCCC2)[C@@H](C)CN([C@@H](C)CO)C(=O)c2cc(NC(=O)Cc3ccccc3)ccc2O1	active
C[C@H]1CN([C@@H](C)CO)C(=O)CCCn2cc(nn2)CO[C@H]1CN(C)S(=O)(=O)c1ccc(-c2ccccc2)cc1	inactive
CN(C)C(=O)N1C[C@@H]2[C@@H](C1)C(=O)N(C)C21CCN(S(C)(=O)=O)CC1	inactive
C[C@@H]1CN([C@H](C)CO)C(=O)Cc2cc(NC(=O)NC3CCCCC3)ccc2O[C@@H]1CN(C)S(C)(=O)=O	active

Structure (SMILES)	cytotoxicity call
C[C@@H]1CN([C@@H](C)CO)C(=O)Cc2cc(NC(=O)Nc3cccc4ccccc34)ccc2O[C@@H]1CN(C)Cc1ccc(C(F)(F)F)cc1	active
CCNC(=O)C[C@H]1CC[C@H]2[C@@H](COC[C@H](O)CN2C(=O)Nc2c(C)noc2C)O1	inactive
Nc1nc(=O)c2c([nH]1)NC[C@H](CNc1ccc(C(=O)N[C@@H](CCC(=O)O)C(=O)O)cc1)N2C=O	inactive
C[C@H]1CCCCO[C@H](CN(C)Cc2ccc(C(F)(F)F)cc2)[C@@H](C)CN([C@@H](C)CO)C(=O)c2cc(NS(=O)(=O)c3ccc(Cl)cc3)ccc2O1	inactive
Cc1ccc(C(=O)Nc2ccc(Oc3cc4cnn(C)c4cc3-c3cn[nH]c3)c(F)c2)c(=O)n1-c1ccc(F)cc1	active
COc1cc(C(=O)NCCCN2CCCN(CCCNC(=O)c3cc(OC)c(OC)c(OC)c3)CC2)cc(OC)c1OC	inactive
CCC(=O)N1CCN(c2ccc(-n3c(=O)ccc4cnc5ccc(-c6cnc7ccccc7c6)cc5c43)cc2C(F)(F)F)CC1	active
Cc1ccc(S[C@]2(C(=O)NC(C)C)CC(=O)N(Cc3cc(C(F)(F)F)cc(C(F)(F)F)c3)[C@@H]2c2ccc(CO)cc2)cc1	inactive
CC(C)N1C[C@H](C)[C@@H](CN(C)Cc2ccc(Oc3ccccc3)cc2)Oc2c(cccc2-c2nn[nH]n2)C1=O	inactive
CO[C@H]1CN(C)C(=O)c2cc(NC(=O)C3CC3)ccc2OC[C@@H](C)N(C(=O)CN2CCOCC2)C[C@@H]1C	inactive
CC(C)C1=CC2=CCC3C(C)(C(=O)O)CCCC3(C)C2CC1 (stereo unspecified)	inactive
CC(C)NC(=O)Nc1ccc2c(c1)CC(=O)N([C@H](C)CO)C[C@H](C)[C@@H](CN(C)Cc1ccc(-c3ccccc3)cc1)O2	inactive
C[C@@H]1CN([C@H](C)CO)C(=O)Cc2cc(NC(=O)CCCCCC(=O)Nc3ccccc3N)ccc2O[C@H]1CN(C)Cc1ccc(Cl)c(Cl)c1	inactive
COc1ccc(NC(=O)Nc2ccc3c(c2)C(=O)N([C@@H](C)CO)C[C@@H](C)[C@@H](CN(C)Cc2ccc(Cl)c(Cl)c2)OCCCC[C@H](C)O3)cc1	inactive
COc1ccc(S(=O)(=O)Nc2ccc3c(c2)C(=O)N([C@@H](C)CO)C[C@H](C)[C@H](CN(C)Cc2ccc(Oc4ccccc4)cc2)O3)cc1	inactive
COCC(=O)N1C[C@H](C)[C@@H](OC)CN(C)C(=O)c2cc(NC(=O)c3cc(C)on3)ccc2OC[C@H]1C	inactive
COc1cccc(S(=O)(=O)N2C[C@@H](O)COC[C@@H]3O[C@@H](CC(=O)N4CCN(C)CC4)CC[C@H]32)c1	inactive
NC(=O)NCC#Cc1ccc2c(c1)[C@]1(C(=O)N2)[C@H](c2ccc(OCCO)cc2)N2[C@H](c3ccccc3)[C@H](c3ccccc3)OC(=O)[C@H]2[C@@H]1C(=O)N1CCCCCCC1	inactive
